Bioassay records as filed in PubChem.
G9a block: G9a (human) methyltransferase inhibition; Q96KQ7; G9a H3K9 monomethylation, AlphaScreen, 2 h; Potency, µM (highest dose often 102 µM), for the others: top-dose activity, negative = inhibition, hits mostly inhibitors; 8.8% of 350,000 active; AID 504332; further: on the % scale 0 is the no-effect control and ±100 the full control effect; nearly all actives have a fitted effect of over 75% in size
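AlphaScreen detection with an anti-monomethyl H3K9 antibody quantified product after a 2 h room-temperature reaction containing 500 nM biotinylated H3K9 peptide, 20 µM SAM and 20 nM enzyme, which had been preincubated 15 min with compound.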
JMJD2A Tudor inh: blocks the human JMJD2A Tudor domain; AlphaScreen JMJD2A-Tudor / H3K4me3 peptide binding; 4.4% of 390,000 active; O75164; AID 504339; Potency, µM (doses to about 114 µM), inactives show top-dose activity change, negative = inhibition, actives largely listed as inhibitors; further: on the % scale 0 is the no-effect control and ±100 the full control effect; nearly all actives have a fitted effect of over 50% in size
Target sequence (O75164 whole entry, looked up, the tested form may be a part): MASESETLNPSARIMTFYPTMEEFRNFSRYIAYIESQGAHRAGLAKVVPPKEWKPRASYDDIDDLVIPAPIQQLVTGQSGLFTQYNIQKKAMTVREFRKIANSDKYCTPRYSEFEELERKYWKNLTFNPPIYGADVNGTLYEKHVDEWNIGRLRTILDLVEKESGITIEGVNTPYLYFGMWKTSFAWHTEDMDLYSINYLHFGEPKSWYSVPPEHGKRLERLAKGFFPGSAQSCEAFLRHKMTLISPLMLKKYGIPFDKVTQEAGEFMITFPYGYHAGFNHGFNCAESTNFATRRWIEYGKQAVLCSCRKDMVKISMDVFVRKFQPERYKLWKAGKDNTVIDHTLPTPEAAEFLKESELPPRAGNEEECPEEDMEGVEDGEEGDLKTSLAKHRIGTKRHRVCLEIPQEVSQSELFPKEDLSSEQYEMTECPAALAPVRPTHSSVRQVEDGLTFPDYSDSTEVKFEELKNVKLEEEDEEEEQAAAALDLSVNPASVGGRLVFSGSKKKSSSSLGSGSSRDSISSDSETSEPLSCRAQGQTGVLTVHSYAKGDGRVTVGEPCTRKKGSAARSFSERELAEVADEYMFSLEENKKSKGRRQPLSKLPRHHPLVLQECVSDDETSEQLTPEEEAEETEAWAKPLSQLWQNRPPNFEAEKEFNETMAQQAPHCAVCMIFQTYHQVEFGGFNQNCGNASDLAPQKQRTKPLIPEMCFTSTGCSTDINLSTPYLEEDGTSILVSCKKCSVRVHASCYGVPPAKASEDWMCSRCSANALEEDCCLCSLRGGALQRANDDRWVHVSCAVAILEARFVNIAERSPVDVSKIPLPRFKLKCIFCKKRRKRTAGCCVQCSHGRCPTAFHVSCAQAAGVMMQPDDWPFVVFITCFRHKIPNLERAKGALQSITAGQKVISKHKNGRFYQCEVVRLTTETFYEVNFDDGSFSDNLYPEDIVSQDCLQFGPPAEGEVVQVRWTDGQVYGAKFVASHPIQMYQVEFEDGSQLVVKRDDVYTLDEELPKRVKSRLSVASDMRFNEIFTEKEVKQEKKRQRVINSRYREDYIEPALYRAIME
HP1b chromo inh: blocks HP1-beta chromodomain binding to methylated histone tails | AID 540317 | AlphaScreen HP1-beta / biotin-H3K9me3 peptide binding | 0.56% of 390,000 active | P83916 | Potency, µM (highest dose often 114 µM), without a hit: at the highest dose activity change, negative = inhibition, hits mostly inhibitors; further: nearly all actives have a fitted effect of over 70% in size
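HP1-beta protein (50 nM final) preincubated 30 min at room temperature with biotinylated H3(1-18)K9me3 peptide (50 nM) in PBS pH 7.4, 0.01% Tween-20, then compound added for 30 min. AlphaScreen streptavidin donor/nickel chelate acceptor beads (10 ug/mL final), 30 min dark, luminescence read.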
Sfp inh: Sfp phosphopantetheinyl transferase inhibition. Q9F4F7. Biochemical Sfp PPTase activity, qHTS. Potency, µM, for the others: largest response in the series, negative = inhibition, hits mostly inhibitors. 3.5% of 310,000 active;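 further: the enzyme is Sfp with the accession as filed and its product quenches rhodamine fluorescence; 0% = enzyme reaction without inhibitor and -100% = no enzyme wells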
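Fluorescence-quenching assay with 15 nM Sfp, 5 uM rhodamine-CoA and 12.5 uM BHQ-2-labelled ybbR peptide in pH 7.6 Hepes/MgCl2 buffer. Enzyme was pre-incubated with compound for 15 min at room temperature. Rate was taken from the 30-min fluorescence change (525/598 nm).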
BAZ2B inh: BAZ2B (human) inhibition. Potency, µM (doses to about 114 µM), for the others: at the top dose activity change, negative = inhibition, actives largely listed as inhibitors. AlphaScreen BAZ2B-H3K14Ac peptide displacement. 4.4% of 360,000 active; further: on the % scale 0 is the no-effect control and ±100 the full control effect; nearly all actives have a fitted effect of over 60% in size
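In this displacement format the biotinylated H3(5-23) peptide acetylated at Lys14 serves as ligand at 50 nM, with BAZ2B at 50 nM in PBS pH 7.4 containing 0.01% Tween-20. Donor and acceptor beads are 10 ug/mL final.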
L3MBTL1 block: blocks human L3MBTL1 | AID 485360 | 0.66% of 230,000 active | AlphaScreen L3MBTL1–H3K9me1 peptide binding | Potency, µM (series often up to 57.1 µM), inactives show at the highest dose activity, negative = inhibition, hits mostly inhibitors; further: on the % scale 0 is the no-effect control and ±100 the full control effect; nearly all actives have a fitted effect of over 60% in size
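Read-out is AlphaScreen signal from streptavidin donor and nickel chelate acceptor beads (10 ug/mL final each) bridging L3MBTL1 (50 nM) and biotinylated K9-monomethylated H3(1-15) peptide (75 nM), after 30 min compound exposure at room temperature.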
Starred values were filed as active, the others as inactive; ? = inconclusive; . = not tested or not shown; [ ] = another dose, or the depositor's remark. In the library only some 12% were active in any assay of this set; here they are far more common. The call rests on the fitted dose curve; in most records, active means well fitted curve in the direction sought with a large enough effect; inconclusive means small, poorly fitted or top-dose-only effect, or another doubt; inactive means no such curve, though single readings can be large; an effect the other way counts as inactive or inconclusive. Potency means the concentration at half of the fitted maximal effect.

SMILES	G9a block	JMJD2A Tudor inh	HP1b chromo inh	Sfp inh	BAZ2B inh	L3MBTL1 block
COc1ccc(-c2nc3scc(CCNS(=O)(=O)c4ccc5c(c4)OCCO5)n3n2)cc1	-32%[59 µM]	-16%	25%	.	-13%	.
Cn1ccnc1-c1nc2ccccc2[nH]c1=O	2.5µM*	35µM*	20%	9%	18µM*	?
COc1cccc(/C=N/NC(=O)c2ccc(=O)n(C)c2)c1O	16%[59 µM]	56µM*	17%	14%	?	-6%
O=C(NCc1ccccn1)C1CC(=O)N(C2CCCC2)C1 (centres undefined)	.	79µM*	22%	.	.	.
CC(=O)n1cc(Nc2ccccc2C(=O)O)c2ccccc21	40µM*	-20%	15%	7%	5%	2%
C#CCOc1ccc(C(=O)N(C)c2ccccc2I)cc1	.	-17%	54%	20%	.	.
COc1ccc(-c2ccc3c(n2)sc2c(=O)[nH]c(=O)[nH]c23)cc1OC	3.5µM*	.	.	-16%	-38%	-7%
Cc1ccc(S(=O)(=O)CC(=O)N(CCCN2CCOCC2)c2nc3c(F)cccc3s2)cc1	?	-8%	13%	.	-7%	0%
Cc1ccccc1CNC(=O)C(=O)Nc1nccs1	13µM*	0%	27%	-3%	.	10%
CNC(=S)N/N=C(\C)c1ccc(-n2ccnc2)cc1	?	-19%	40%	-10%	?	.
S=c1[nH]nc(COc2ccc(Cl)cc2)n1Cc1ccccc1	?	-18%	23%	26%	-17%	-5%
Cc1sc2nc(CSCC(=O)N(C)CC(=O)Nc3ccc(F)cc3)[nH]c(=O)c2c1C	50µM*	-19%	17%	.	-11%	0%
CC(=O)Nc1cc2c(s1)c1cnn(Cc3ccccc3F)c(=O)c1n2C	-27%[12.7 µM]	.	.	.	-1%	13%
CCOc1ccc(CNC(=S)N/N=C\c2ccc([N+](=O)[O-])cc2)cc1	?	-14%	32%	56µM*	-2%	5%
COC(=O)c1[nH]c2ccc(C)cc2c1NC(=O)Nc1ccccc1OC	40µM*	-6%	13%	?	3%	-6%
O=C(C1CCN(c2ncnc3c2nc2n3CCCCC2)CC1)N1CCN(c2cccc(Cl)c2)CC1	11%	?	38%	-2%	32µM*	.
Cc1cc(NC(=O)CSc2nnc3ccc(-c4ccc(F)cc4)nn23)no1	50µM*	-15%	-1%	.	-7%	2%
CCOC(=O)Cn1c(CN2CCc3ccccc3C2)nc2c1c(=O)n(C)c(=O)n2C	40µM*	-27%	59%	23%	4%	4%
CC(=O)N1CCc2cc(Br)cc(S(=O)(=O)NCCc3ccc(Cl)cc3)c21	2%[59 µM]	2%	48%	.	2%	.
COc1ccc(/C=C/C(=O)Nc2ccc(N3CCOCC3)cc2)cc1	-46%	-10%	24%	11%	-1%	-1%
Cc1ccc(S(=O)(=O)c2cn(CC(=O)Nc3ccccc3C)c3cc4c(cc3c2=O)OCO4)cc1	7%[59 µM]	-5%	36%	.	-2%	.
Cc1ccc2ccc(C(Nc3ccccn3)c3ccccc3)c(O)c2n1 (centres undefined)	14µM*	?	4%	11%	?	-12%
Clc1ccc(OCCCCN2CCCCC2)cc1	10µM*	1µM*	?	-20%	50µM*	.
CCOc1cccc(/C=N/NC(=O)c2cc(-c3cccn3C)n[nH]2)c1O	48%[0.501 µM]	?	?	3%	50µM*	-15%
